Measured values taken from PubChem BioAssay (Tox21).
Inconclusive results are not listed. A number with no mark means an inactive call. Calls of active or inactive are those of the source. The call rests on the fitted dose curve; in most records, active means well fitted activation curve with a large enough effect in the signal ratio in the repeat runs (not every such curve was filed as active); inconclusive means weak or mixed curves, or effect the other way; inactive means no such curve, though single readings can be large or run the other way; the % refers to the signal ratio.

Experiment: qHTS assay for small molecule agonists of the antioxidant response element (ARE) signaling pathway (AID 743202)
Settings: HepG2 ARE-bla reporter, beta-lactamase FRET, 16 h; series mostly up to 73.3 µM; activation: at the top concentration
From the text: U.S. Tox21 Program National Center for Advancing Translational Sciences [NCATS] NIH Chemical Genomics Center [NCGC] U.S. Environmental Protection Agency [EPA] National Institutes of Environmental Health Sciences [NIEHS] National Toxicology Program [NTP] U.S. Food and Drug Administration [FDA] Tox21 Assay Overview: Oxidative stress has been implicated in the pathogenesis of a variety of diseases ranging from cancer to neurodegeneration. The antioxidant response element (ARE) signaling pathway plays an important role in the amelioration of oxidative stress. The CellSensor ARE-bla HepG2 cell line (Invitrogen) can be used for analyzing the Nrf2/antioxidant response signaling pathway. Nrf2 (NF-E2-related factor 2) and Nrf1 are transcription factors that bind to AREs and activate these genes. The CellSensor ARE-bla Hep G2 cell line contains a beta-lactamase reporter gene under control of the Antioxidant Response Element (ARE) stably integrated into HepG2 cells. The activation of the report gene under culture conditions can be detected by fluorescence intensity. This cell line has been used to screen the Tox21 10K compound library to identify agonists that induce oxidative stress.
Tox21 Assay Protocol Summary: The ARE-bla cells were dispensed at 2,000 cells/5 ul/well in 1536-well black wall/clear bottom plates using a Multidrop dispenser. After the assay plates were incubated at a 37 C/5% CO2 incubator for 5 hours, 23 nL of compounds dissolved in DMSO, positive controls or DMSO only was transferred to the assay plate by a pin tool. The plates were incubated at 37 C for 16 hours. After 1 uL of LiveBLAzer B/G FRET substrate was added using a Flying Reagent Dispenser, the plates were incubated at room temperature for 2 hours, and fluorescence intensity was measured by an Envision plate reader.
On the % scale 0 is the no-effect control and ±100 the full control effect; potency means the concentration at half of the fitted maximal effect.

Row | SMILES | activation | Potency
1 | CCOC(=O)COc1cc(-c2nn(C)c(OC(F)F)c2Cl)c(F)cc1Cl | 0.973% | –
2 | O=C(CBr)OCc1ccccc1 | 16% | –
3 | ClCCCCBr | -1.2% [at 94.8 µM] | –
4 | CCCN(CC1CC1)c1c([N+](=O)[O-])cc(C(F)(F)F)cc1[N+](=O)[O-] | -7.42% | –
5 | O=NN1CCNCC1 | 8.71% [at 94.8 µM] | –
6 | ClP(Cl)(Cl)(Cl)Cl | -0.98% [at 94.8 µM] | –
7 | CCCN(CCCl)c1c([N+](=O)[O-])cc(C(F)(F)F)cc1[N+](=O)[O-] | 5.38% | –
8 | CC1Sc2c(C(=O)O)c(=O)c3cc(F)c(N4CCNCC4)cc3n21 (stereo not given) | -5.68% | –
9 | C=CC(=O)OC(C)(C)C | -3% | –
10 | C=CCCl | 4.39% [at 94.8 µM] | –
11 | CN(N=O)c1ccc([N+](=O)[O-])cc1 | 15.8% | –
12 | CCOP(=O)(OCC)SCCSCC | -6.26% | –
13 | CCOC(=O)CBr | 10.4% [at 94.8 µM] | –
14 | COC(=O)c1cncn1C(C)c1ccccc1 (stereo not given) | 0.758% | –
15 | CNP(=O)(OC)Oc1ccc(C(C)(C)C)cc1Cl (stereo not given) | – | 54.5 µM (active)
16 | CCOP(=S)(OCC)Oc1cc(Cl)c(Br)cc1Cl | 1.02% | –
17 | CCOP(O)OCC | -4.15% | –
18 | CC1(C)[C@H](C=C(Cl)Cl)[C@@H]1C(=O)O[C@@H](C#N)c1cccc(Oc2ccccc2)c1 | -5.49% | –
19 | Clc1cccc2ccccc12 | 8.84% | –
20 | CC[C@H]1C[C@H]2[C@@H]3CCC4=CC(=O)CC[C@@H]4[C@H]3CC[C@]2(C)[C@H]1O | – | 29.8 µM (active)

Row | SMILES | activation | Potency
21 | CCCCN(N=O)C(=N)N[N+](=O)[O-] | 8.1% [at 94.8 µM] | –
22 | CCCCCCC#N | -3.4% | –
23 | CCOP(=S)(OCC)SCSCC | -4.54% | –
24 | Brc1ccc(Oc2ccccc2)cc1 | -0.524% [at 94.8 µM] | –
25 | COc1ccc(-c2ccccc2)cc1NNC(=O)OC(C)C | – | 16 µM (active)
26 | Clc1cc(Cl)c(Cl)c(Cl)c1 | -1.37% | –
27 | C=CCOC(C)=O | -6.87% | –
28 | NC(=O)CI | 4.72% [at 94.8 µM] | –
29 | COc1c(C(C)(C)C)cc([N+](=O)[O-])c(C)c1[N+](=O)[O-] | 15.3% | –
30 | Sc1ccccc1Cl | -13.9% | –
31 | CC(C)N(CCC(C(N)=O)(c1ccccc1)c1ccccn1)C(C)C (stereo not given) | -5.97% | –
32 | NCC(CC(=O)O)c1ccc(Cl)cc1 (stereo not given) | -5.3% [at 0.756 µM] | –
33 | N#C/C(N)=C(/N)C#N | 9.67% | –
34 | C[N+](C)(C)CCCl | 14.9% [at 94.8 µM] | –
35 | Nc1nc(N)nc(N)n1 | -10.1% [at 94.8 µM] | –
36 | N#CCC#N | 1.04% | –
37 | O=NN1CCCCCC1 | -10.5% | –
38 | CC/C(=N\OC/C=C/Cl)C1=C(O)CC(C2CCOCC2)CC1=O (stereo not given) | 1.95% | –
39 | CCC(Cl)CCl (stereo not given) | -7.99% [at 94.8 µM] | –
40 | Cc1cc(=O)[nH]o1 | -11.2% [at 94.8 µM] | –
